Screening data deposited in PubChem by several laboratories.
A selection: hits, their analogues and other compounds. The true share with any hit is near 2%.
EP2 antag: inhibitors of human EP2 prostaglandin E2 receptor | P43116 | C6 glioma cells expressing human EP2, cAMP TR-FRET; cells stimulated with saturating PGE2 | inhibition, % at 25 µM | 260,000 tested, 0.52% active;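 active means percent inhibition above 40 after rounding to a whole number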;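 further: rat C6 glioma host cells with rolipram phosphodiesterase inhibitor present; the protocol text gives 20 µM as final concentration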
CHT block: inhibitors of human choline transporter CHT. 310,000 tested, 0.86% active. B-score at 10 µM. CHT-expressing cells, membrane potential dye, choline response; hits give low values. Q9GZV3;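 active means B-score over 3 SD under the library average, and starting fluorescence ratio not unusually high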;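 further: choline stimulus applied at its EC90 after an EC20 pre-addition; B-score computed on integrated fluorescence ratio after choline addition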
Target sequence (Q9GZV3 whole entry, looked up): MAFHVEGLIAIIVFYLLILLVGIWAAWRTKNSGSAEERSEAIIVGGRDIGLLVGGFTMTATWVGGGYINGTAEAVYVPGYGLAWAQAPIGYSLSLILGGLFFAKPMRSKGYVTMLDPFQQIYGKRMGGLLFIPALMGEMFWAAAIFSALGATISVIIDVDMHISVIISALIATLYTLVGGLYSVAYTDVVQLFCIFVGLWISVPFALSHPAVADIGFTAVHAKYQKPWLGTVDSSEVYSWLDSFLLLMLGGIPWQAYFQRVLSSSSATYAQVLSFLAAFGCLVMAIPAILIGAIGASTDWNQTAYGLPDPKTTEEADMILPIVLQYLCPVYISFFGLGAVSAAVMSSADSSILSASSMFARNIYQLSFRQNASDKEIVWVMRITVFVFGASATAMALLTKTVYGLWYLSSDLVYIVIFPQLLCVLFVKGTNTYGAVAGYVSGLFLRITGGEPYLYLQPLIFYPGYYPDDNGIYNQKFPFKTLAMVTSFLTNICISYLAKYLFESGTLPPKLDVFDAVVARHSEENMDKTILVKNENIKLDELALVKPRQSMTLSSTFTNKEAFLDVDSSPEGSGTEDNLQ
EP2 modulator: EP2 receptor (human) modulation; EP2-expressing cells, cAMP HTRF FRET, PGE2 co-stimulation; induction, % at 25 µM; 260,000 tested, 0.83% active; P43116; AID 940;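 active means compounds whose cAMP rise, as percent of the full-agonist control response, exceeds 60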;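 further: rat C6 glioma line stably carrying human EP2 under a CMV promoter; the protocol text gives 20 µM as final concentration; 100% = response of wells given 1 µM PGE2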
CHT allo act: human CHT allosteric activation; 310,000 tested, 0.49% active; AID 488977; B-score at 10 µM; CHT-expressing cells, membrane potential dye, choline EC20; hits give high values; LV-AA mutant CHT in HEK293 cells;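 active means initial fluorescence not abnormally high and integrated response B-score, plate-corrected, over 3 SD above library mean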
Numbers without * were called inactive; i = inactive; nt = no result shown; ! = not active in a repeat.

SMILES	EP2 antag	CHT block	EP2 modulator	CHT allo act
CCCS(=O)(=O)N1CCCC(c2nc(-c3ccc(C(C)C)cc3)no2)C1 (stereo unspecified)	7	nt	8	nt
Cc1c(Br)c(O)c(Br)c2sc(=O)oc12	10	-8.2*	-40	i
Cc1cccc(NS(=O)(=O)c2ccc(NC(=O)C3COc4ccccc4O3)cc2)c1 (stereo unspecified)	7	nt	-109	nt
O=S(=O)(NCC1CC1)c1ccc(S(=O)(=O)N2CCCC2)cc1	11	nt	-25	nt
Cc1cc(-c2cn[nH]c2C2CCN(C(=O)C3CC3)CC2)on1	nt	nt	-31	nt
COc1ccc(-c2nc3cnccn3c2NCc2ccco2)c(OC)c1	9	nt	-5	nt
OC1(c2ccc(F)cc2)CCN(Cc2ccccc2)C1 (stereo unspecified)	nt	i	61*	i
COc1ccc2cc(CN(C(=S)NC(C)c3ccccc3)C3CCCCC3)c(=O)[nH]c2c1 (stereo unspecified)	11	nt	-2	nt
CCN(CC)C(=O)CSc1nnc(-c2ccccc2)n1CC1CCCO1 (stereo unspecified)	10	nt	2	nt
CC(C)c1ccc(OCc2ccc(C(=O)N3CCCC3)o2)cc1	nt	i	nt	7.1*
O=C1CNCCCN2CCN(CCCNCC(=O)Nc3ccc(cc3)S(=O)(=O)c3ccc(cc3)NC(=O)CNCCCN3CCN(CCCNCC(=O)Nc4ccc(cc4)S(=O)(=O)c4ccc(cc4)N1)CC3)CC2	42*	nt	7	nt
Cc1ccc(/C=C/C(=O)NC(=S)Nc2ccc(S(=O)(=O)Nc3cc(C)on3)cc2)cc1	83*	i	-111	i
CC1(C)Cc2ccccc2-c2nc3n(c(=O)c21)CCCS3	8	i	64*	i
Oc1ccc(O)cc1	110*!	i	-34	i
CCCCN(CC)CCCNC(=O)c1cn(CC)c2ccc(S(=O)(=O)N3CCc4ccccc4C3)cc2c1=O	1	-13*	-37	i
COc1cc(C(=O)Nc2cnc(NC(=O)C3CCCCC3)cc2C)cc(OC)c1OC	12	nt	22	nt
Cc1nc(SCC(=O)Nc2ccccc2F)nc2c1CCCC2	8	nt	79*	nt
NCCC1([N+](=O)[O-])CCNCC1	50*	nt	8	nt
CN1CCN(CC(=O)Nc2ccccc2Sc2ccccc2)CC1	7	i	28	i
CCOC(=O)c1ccccc1NC(=O)CSc1nc2ccccc2o1	4	i	61*	i
CCN(Cc1ccccc1)C(=O)c1cc(COc2c(F)cccc2F)on1	11	i	5	i
COC(=O)c1sc(N2C(=O)C(O)=C(C(=O)c3ccc(C)o3)C2c2cccs2)nc1C (stereo unspecified)	nt	-5.8*	nt	i
C=CCNC(=O)c1cc2c(=O)n3cc(C)ccc3nc2n(CCc2ccccc2)c1=N	8	nt	-3	nt
COc1ccc(NC(=O)CSc2nnnn2-c2ccc(NC(C)=O)cc2)cc1	9	nt	-69	nt
COc1ccc(S(=O)(=O)N2CCSC2)cc1C	8	i	6	i
SMILES	EP2 antag	CHT block	EP2 modulator	CHT allo act
COCC(C)NC(=O)[C@H]1C[C@@H](c2cccs2)NS(=O)(=O)N1C (stereo partly specified)	nt	nt	-1	nt
Cc1nc2cc(Cl)c(NC(=O)C3CCCCC3)cc2c(=O)n1Cc1ccccc1	5	nt	106*	nt
CN1CCN(CC(=O)N2c3ccccc3Sc3cc4ccccc4cc32)CC1	45*	nt	-10	nt
O=C1C=C(N2CCN(c3ccccn3)CC2)C(=O)c2c(O)ccc(O)c21	66*	nt	-9	nt
CCNC(=O)C1CCN(C(=O)c2ccccc2Cl)CC1	8	nt	12	nt
CC1CC(C)CN(C(=O)Cn2nc(-c3ccco3)cc(N)c2=O)C1 (stereo unspecified)	9	nt	-5	nt
CCOC(=O)c1c(-c2ccc(C)o2)csc1NC(=O)CN1CCN(CC)CC1	10	i	-4	i
O=C1c2cccc(O)c2C(=O)c2c(O[C@@H]3O[C@H](CO)[C@@H](O)[C@H](O)[C@H]3O)cccc21	52*	nt	-17	nt
CN(C)/C=C1\C(=O)ON=C1c1ccccc1	12	i	7	i
CC(C)c1ccc(O)c(O)c(=O)c1 (tested in a mixture with another compound)	41*	nt	48	nt
CC(C)S(=O)(=O)c1csc(NC(=O)Nc2cccc([N+](=O)[O-])c2)c1Cl	54*	i	-36	i
O=C(CCl)Nc1ccccc1Sc1ccccc1	15	i	64*	i
COc1ccc(CCNC(=O)CSc2nc(C(C)C)nc3sc4c(c23)CCCC4)cc1OC	16	nt	12	nt
CSc1nc(SCC(=O)O)c2sc3nc(-c4ccccc4)c4c(c3c2n1)CCC4	10	nt	61*	nt
Clc1ccc2c(N3CCC(CCC4CCN(c5ncnc6cc(Cl)ccc56)CC4)CC3)ncnc2c1	52*	nt	15	nt
Cc1ccc(Cl)cc1NC(=O)C(=O)NCC1CCCO1 (stereo unspecified)	12	nt	-29	nt
CCn1cc(C(=O)NCCOC)c(=O)c2ccc(C)nc21	6	i	21	i
Cn1c(C(=O)O)c(CC(=O)Nc2ccccc2F)c2ccccc21	11	i	26	i
O=C(NNS(=O)(=O)c1ccc(F)cc1)c1ccc([N+](=O)[O-])cc1	nt	i	nt	i
O=C(O)c1ccccc1C(=O)Nc1ccccc1NC(=O)c1ccccc1C(=O)O	nt	i	nt	i
CC(=O)COC(=O)c1cc(-c2ccccc2)nc2ccc(Br)cc12	25	nt	68*	nt
Cc1cc2cc(C#N)c(N3CCN(C)CC3)nc2cc1Cl	5	nt	-62	nt
COCCCNC(=O)c1c(NC(=O)c2ccccc2)sc2c1CCCC2	11	nt	65*	nt
CCCCNc1ccc(C(CC(N)=O)NC(=O)c2ccccc2)cc1[N+](=O)[O-] (stereo unspecified)	11	i	-33	i
CC1CC(C)CN(C(=O)c2cccc3c2-c2ccccc2C3=O)C1 (stereo unspecified)	9	i	0	i
SMILES	EP2 antag	CHT block	EP2 modulator	CHT allo act
Nc1cnc2cccc3c2c1-c1ccccc1C3=O	12	nt	15	nt
CCOc1ccc2[nH]c(=O)c(C(c3nnnn3C3CCCC3)N3CCc4ccccc43)cc2c1 (stereo unspecified)	7	nt	31	nt
O=c1c2ccccc2sc2c(CO)ccc(NCCN3CCCCC3)c12	58*	nt	-42	nt
CC(CN1CCN(C)CC1)OC(=O)COc1ccc(Cl)cc1Cl (stereo unspecified)	13	nt	10	nt
Cc1ccc(C)c(S(=O)(=O)C(C#N)c2nc3ccccc3nc2N2CCCC2)c1 (stereo unspecified)	10	i	15	i
CCc1nnc(NC(=O)C(C)N2CCN(C)CC2)s1 (stereo unspecified)	3	nt	11	nt
Cn1c(NC(=O)c2cccnc2)nc2ccccc21	52*	i	17	i
CCCc1c(-c2ccc(O)cc2)nn(-c2ccc(O)cc2)c1-c1ccc(O)cc1	100*	i	-22	i
CN(C(=O)COc1ccccc1C(=O)NCCOc1ccccc1)c1ccccc1	90*	i	-67	i
CCc1nnc(SCC(=O)Nc2ccc3c(c2)OCO3)n1CC	nt	i	nt	i
CCN(Cc1ccccc1)C(c1ccccn1)c1nnnn1C1CCCCC1 (stereo unspecified)	11	i	64*!	i
O=C(CCN1C(=O)/C(=C/c2ccccc2)SC1=S)NCCCN1CCOCC1	nt	i	nt	i
